Assay results taken from PubChem BioAssay (NCATS).
Results filed as inconclusive are left out. Calls of active or inactive are those of the source. Unless noted, the call rests on the fitted dose curve; in most records, active means well fitted cell-killing curve with a large enough effect; inconclusive means small, poorly fitted or top-dose-only effect, or effect the other way; inactive means no such curve, though single readings can be large or run the other way.

Tests used:
[1] = Quantitative High-Throughput drug screen in 47 multiple myeloma cell lines against the NCATS MIPE library collection: KMS28PE_JCRB cell viability assay (AID 1918983); further: nearly all actives have a fitted effect of over 35% in size
How it was run: (§1)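 Plated at 500 cells per well, myeloma lines received MIPE 4.0 compounds by pin tool. Following 48 h culture at 37 °C, CellTiter-Glo luminescence gave viability relative to DMSO and media-only controls.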

[2] = Quantitative High-Throughput drug screen in 47 multiple myeloma cell lines against the NCATS MIPE library collection: L363_DSMZ cell viability assay (AID 1918984); further: nearly all actives have a fitted effect of over 40% in size
How it was run: as §1

[3] = Quantitative High-Throughput drug screen in 47 multiple myeloma cell lines against the NCATS MIPE library collection: KMS34_JCRB cell viability assay (AID 1918985); further: nearly all actives have a fitted effect of over 40% in size
How it was run: as §1

[4] = Quantitative High-Throughput drug screen in 47 multiple myeloma cell lines against the NCATS MIPE library collection: OCIMY7_PLB cell viability assay (AID 1918987); further: nearly all actives have a fitted effect of over 65% in size
How it was run: as §1

[5] = Quantitative High-Throughput drug screen in 47 multiple myeloma cell lines against the NCATS MIPE library collection: OPM1_PLB cell viability assay (AID 1918989); further: nearly all actives have a fitted effect of over 40% in size
How it was run: as §1

[6] = Quantitative High-Throughput drug screen in 47 multiple myeloma cell lines against the NCATS MIPE library collection: U266_ATCC cell viability assay (AID 1919864); further: nearly all actives have a fitted effect of over 35% in size
How it was run: as §1

[7] = Quantitative High-Throughput drug screen in 47 multiple myeloma cell lines against the NCATS MIPE library collection: XG6_PLB cell viability assay (AID 1919865); further: nearly all actives have a fitted effect of over 40% in size
How it was run: as §1

[8] = Quantitative High-Throughput drug screen in 47 multiple myeloma cell lines against the NCATS MIPE library collection: XG1_PLB cell viability assay (AID 1919866); further: nearly all actives have a fitted effect of over 35% in size
How it was run: as §1

[9] = Quantitative High-Throughput drug screen in 47 multiple myeloma cell lines against the NCATS MIPE library collection: VP6_DJ cell viability assay (AID 1919867); further: nearly all actives have a fitted effect of over 40% in size
How it was run: as §1

[10] = Quantitative High-Throughput drug screen in 47 multiple myeloma cell lines against the NCATS MIPE library collection: UTMC2_PLB cell viability assay (AID 1919868); details: CellTiter-Glo ATP luminescence, 48 h; viability (% of DMSO control): at 45.8 µM (top of the series) unless noted; further: nearly all actives have a fitted effect of over 55% in size
How it was run: as §1

[11] = Quantitative High-Throughput drug screen in 47 multiple myeloma cell lines against the NCATS MIPE library collection: PE2_PLB cell viability assay (AID 1919869); further: nearly all actives have a fitted effect of over 35% in size
How it was run: as §1

[12] = Quantitative High-Throughput drug screen in 47 multiple myeloma cell lines against the NCATS MIPE library collection: PCM6_Riken cell viability assay (AID 1919870); further: nearly all actives have a fitted effect of over 30% in size
How it was run: as §1

[13] = Quantitative High-Throughput drug screen in 47 multiple myeloma cell lines against the NCATS MIPE library collection: OPM2_DSMZ cell viability assay (AID 1919872); further: nearly all actives have a fitted effect of over 30% in size
How it was run: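 CellTiter-Glo luminescence (ATP) after 48 h compound exposure, 37C/5% CO2; 500 cells/well; MIPE 4.0 approved/investigational drugs pinned in; DMSO = 100%, media only = 0% viability.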

[14] = Quantitative High-Throughput drug screen in 47 multiple myeloma cell lines against the NCATS MIPE library collection: KMS11_JCRBsus cell viability assay (AID 1919873); further: nearly all actives have a fitted effect of over 50% in size
How it was run: as §1

[15] = Quantitative High-Throughput drug screen in 47 multiple myeloma cell lines against the NCATS MIPE library collection: KMS28BM_JCRB cell viability assay (AID 1919874); further: nearly all actives have a fitted effect of over 35% in size
How it was run: as §1

[16] = qHTS drug screen for cell cycle checkpoint inhibitors in PARPi-resistant BRCA-mutant ovarian cancer cell lines. (AID 1963452; calls by dose curve); details: PEO1/OlaR viability, CellTiter-Glo luminescence, 96 h; for Z-AUC: stronger effect = lower value
How it was run: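 PEO1, PEO4 and PEO1/OlaR ovarian cancer cells, 600 per well, exposed 96 h at 37C to a dilution series. Viability read by CellTiter-Glo luminescence, normalized to DMSO and empty wells; activity summarized as Z-AUC.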

[17] = Quantitative High-Throughput drug screen in 47 multiple myeloma cell lines against the NCATS MIPE library collection: OCIMY5_PLB cell viability assay (AID 1918988); further: nearly all actives have a fitted effect of over 65% in size
How it was run: as §1

[18] = Quantitative High-Throughput drug screen in 47 multiple myeloma cell lines against the NCATS MIPE library collection: RPMI8226_ATCC cell viability assay (AID 1919871); further: nearly all actives have a fitted effect of over 30% in size
How it was run: as §1

[19] = qHTS for identification of novel therapeutic agents for treatment of microphthalmiaassociated transcription factor (MiT) renal cell carcinoma (RCC) (AID 1963991; calls by dose curve;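 on z-score: curves scaled with 100% = DMSO viability and 0% = empty wells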); details: CellTiter-Glo, 48 h; for Potency: active = Z-AUC below -0.8 in all three lines; for z-score: stronger effect = lower value
How it was run: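 UOK109/UOK124/UOK145 (TFE3 fusions, three partners); 500 cells/well; MIPE v4.0, 1912 cpds, 11 conc.; 48 h, 37 C; CellTiter-Glo, 15 min RT; lum. Norm.: DMSO 100%, empty 0%.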

[20] = Quantitative High-Throughput drug screen in 47 multiple myeloma cell lines against the NCATS MIPE library collection: SKMM1_PLB cell viability assay (AID 1919863); details: SKMM1 myeloma viability, CellTiter-Glo ATP, 48 h; viability: stronger effect = lower value; further: nearly all actives have a fitted effect of over 35% in size
How it was run: as §1

[21] = measured here: PEO1 parental Z-AUC
[22] = TFE3-RCC UOK109 viability, measured here: UOK109 Z-AUC
[23] = TFE3-RCC viability, measured here: UOK124 Z-AUC
[24] = TFE3-RCC viability, measured here: UOK145 Z-AUC
Potency means the concentration at half of the fitted maximal effect.

CNC(=O)c1ccc(N2C(=S)N(c3cnc(C#N)c(C(F)(F)F)c3)C(=O)C23CCC3)cc1F
active: Potency [1] 26400 nM | Potency [2] 7430 nM | Potency [4] 526 nM | Potency [5] 2640 nM | Potency [6] 662 nM | Potency [7] 93.5 nM | Potency [8] 264 nM | Potency [9] 1050 nM | Potency [10] 3320 nM | Potency [11] 1050 nM | Potency [12] 833 nM
-0.208: Z-AUC [16, 21]
0.0749: Z-AUC ([16]; measured here: PEO4 Z-AUC)
inactive: Potency [3] | Potency [13] | Potency [14] | Potency [15] | Z-AUC [16] 0.293

COc1ccc(-c2cc3c(C)nc(N)nc3n(C3CCC(OCCO)CC3)c2=O)cn1 (centres undefined)
-2.89: z-score [19, 22]
active: Potency [1] 33.2 nM | Potency [2] 10.5 nM | Potency [3] 74.3 nM | Potency [4] 118 nM | Potency [17] 83.3 nM | Potency [5] 46.9 nM | Potency [6] 264 nM | Potency [7] 66.2 nM | Potency [9] 1 nM | Potency [10] 52.6 nM | Potency [11] 46.9 nM | Potency [12] 264 nM | Potency [18] 26.4 nM | Potency [13] 66.2 nM | Potency [14] 7.4 nM | Potency [16] 490 nM | Potency ([19]; TFE3-RCC UOK109 viability) 11.8 nM
-1.31: z-score [19, 23]
-2.61: z-score [19, 24]
-1.44: Z-AUC ([16]; measured here: PEO4 Z-AUC)
-1.22: Z-AUC [16, 21]

CNC(=O)c1ccccc1Nc1nc(Nc2ccc(N3CCOCC3)cc2OC)ncc1Cl
0.134: Z-AUC [16, 21]
0.16: Z-AUC ([16]; measured here: PEO4 Z-AUC)
inactive: Z-AUC [16] 0.733
active: Potency [1] 935 nM | Potency [2] 132 nM | Potency [3] 935 nM | Potency [4] 332 nM | Potency [17] 1320 nM | Potency [5] 5260 nM | Potency [6] 13200 nM | Potency [7] 5900 nM | Potency [9] 526 nM | Potency [10] 209 nM | Potency [12] 10500 nM | Potency [18] 1050 nM | Potency [13] 4180 nM | Potency [14] 372 nM | Potency [15] 935 nM

CN1CCN(Cc2ccc(NC(=O)Nc3ccc(Oc4cc(NC(=O)C5CC5)ncn4)cc3)cc2C(F)(F)F)CC1
inactive: Potency [2] | Z-AUC [16] -1.5
-2.15: Z-AUC [16, 21]
-1.93: Z-AUC ([16]; measured here: PEO4 Z-AUC)
active: Potency [1] 372 nM | Potency [3] 332 nM | Potency [4] 526 nM | Potency [5] 166 nM | Potency [20] 332 nM | Potency [6] 418 nM | Potency [7] 148 nM | Potency [8] 187 nM | Potency [9] 93.5 nM | Potency [10] 132 nM | Potency [11] 148 nM | Potency [12] 105 nM | Potency [18] 418 nM | Potency [13] 526 nM | Potency [14] 235 nM | Potency [15] 209 nM

CCc1c2c(nc3ccc(O)cc13)-c1cc3c(c(=O)n1C2)COC(=O)[C@]3(O)CC
-3.8: Z-AUC [16, 21]
-3.13: Z-AUC ([16]; measured here: PEO4 Z-AUC)
active: Potency [1] 166 nM | Potency [2] 590 nM | Potency [3] 264 nM | Potency [5] 935 nM | Potency [20] 469 nM | Potency [6] 743 nM | Potency [9] 662 nM | Potency [11] 148 nM | Potency [12] 296 nM | Potency [18] 1320 nM | Potency [13] 1180 nM | Potency [14] 662 nM | Potency [15] 74.3 nM | Potency [16] 6.2 nM | Potency ([19]; TFE3-RCC UOK109 viability) 469 nM
-2.56: z-score [19, 24]
-1.63: z-score [19, 22]
-2.08: z-score [19, 23]

COc1cccc2c(NCc3ccccc3)nc(-n3c(N)nc4ccccc43)nc12
active: Potency [1] 8330 nM | Potency [2] 1320 nM | Potency [3] 6620 nM | Potency [17] 7430 nM | Potency [5] 5260 nM | Potency [6] 5900 nM | Potency [7] 2090 nM | Potency [8] 2350 nM | Potency [9] 4180 nM | Potency [11] 5260 nM | Potency [12] 2350 nM | Potency [14] 2640 nM | Potency [15] 2960 nM
-0.014: Z-AUC ([16]; measured here: PEO4 Z-AUC)
inactive: Z-AUC [16] -0.255
0.136: Z-AUC [16, 21]

O=C(NCCS(=O)(=O)c1ccc(C(F)(F)F)cn1)c1ccc(Cl)cc1
inactive: Potency [1] | Potency [2] | Potency [3] | Potency [5] | viability [20] 128% | Potency [6] | Potency [10] | Potency [11] | Potency [12] | Potency [13] | Potency [14] | Potency [15]
-0.45: z-score [19, 22]
0.348: z-score [19, 23]
0.45: z-score [19, 24]

COC(=O)[C@]12CCC(C)(C)C[C@@H]1[C@@H]1C(=O)C=C3[C@@]4(C)C=C(C#N)C(=O)C(C)(C)[C@@H]4CC[C@@]3(C)[C@]1(C)CC2
-1.96: z-score [19, 24]
-1.69: z-score [19, 23]
active: Potency [1] 526 nM | Potency [2] 526 nM | Potency [3] 662 nM | Potency [17] 209 nM | Potency [5] 209 nM | Potency [20] 469 nM | Potency [6] 264 nM | Potency [7] 372 nM | Potency [9] 264 nM | Potency [10] 372 nM | Potency [11] 332 nM | Potency [12] 332 nM | Potency [18] 526 nM | Potency [13] 833 nM | Potency [14] 187 nM | Potency [15] 264 nM | Potency ([19]; TFE3-RCC UOK109 viability) 1180 nM
-1.73: z-score [19, 22]
